# Test results reported in article PMC8384837, “Expanding the binding specificity for RNA recognition by a PUF domain”.
# Where a chain is given by its changes, count along the chain named.
# What was measured:
# Experiment in all cases: yeast three-hybrid, YBZ-1, SC-Leu-His + 0.5 mM 3-AT, 4 days
# Settings in all cases: tags: N-Gal4 AD-HA kept; label: inside an RPR1-promoter hybrid RNA with tandem MS2 sites; ssRNA
# PUM1 PUF domain R5-TYF = PUM1 PUF domain R5-TYF (Homo sapiens, UniProt Q14671 828-1176, C1007T;R1008Y;Q1011F)
# Summary of the method: (§1)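 Sequencing with Illumina followed PCR amplification of the repeat regions from transformants grown four days on SC-Leu (input) or SC-Leu-His + 0.5 mM 3-AT (selection). The transformants were strain YBZ-1 with a LexA–MS2 coat fusion and a HIS3 reporter, carrying Pumilio-1 PUF domain libraries and matching RNA elements. The interaction score is the log change in variant frequency from input to selection, computed in log2 with a pseudocount of 1 for absent variants.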
# PUM1 PUF domain R5-PLK = PUM1 PUF domain R5-PLK (Homo sapiens, UniProt Q14671 828-1176, C1007P;R1008L;Q1011K)
# Summary of the method: as §1
# PUM1 PUF domain R5-TRS = PUM1 PUF domain R5-TRS (Homo sapiens, UniProt Q14671 828-1176, C1007T;Q1011S)
# Summary of the method: as §1
# PUM1 PUF domain R5-RKD = PUM1 PUF domain R5-RKD (Homo sapiens, UniProt Q14671 828-1176, C1007R;R1008K;Q1011D)
# Summary of the method: as §1
# PUM1 PUF domain R1-NYS = PUM1 PUF domain R1-NYS (Homo sapiens, UniProt Q14671 828-1176, S863N;R864Y;Q867S)
# Summary of the method: as §1
# PUM1 PUF domain R6-CWI = molecular target: T1, PUM1 PUF domain R6-CWI (Homo sapiens, UniProt Q14671 828-1176, N1043C;Y1044W;Q1047I)
# T1 sequence: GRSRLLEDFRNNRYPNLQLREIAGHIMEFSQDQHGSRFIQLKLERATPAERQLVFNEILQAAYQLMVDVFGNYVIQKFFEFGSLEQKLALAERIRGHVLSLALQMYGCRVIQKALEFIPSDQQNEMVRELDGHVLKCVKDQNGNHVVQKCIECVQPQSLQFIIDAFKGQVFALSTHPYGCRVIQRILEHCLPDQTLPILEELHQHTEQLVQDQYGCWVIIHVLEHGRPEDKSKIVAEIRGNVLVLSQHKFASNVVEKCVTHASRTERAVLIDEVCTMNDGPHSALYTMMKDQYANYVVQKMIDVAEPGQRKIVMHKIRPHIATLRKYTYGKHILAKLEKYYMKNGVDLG
# Summary of the method: as §1
# PUM1 PUF domain R5-YNG = PUM1 PUF domain R5-YNG (Homo sapiens, UniProt Q14671 828-1176, C1007Y;R1008N;Q1011G)
# Summary of the method: as §1
# PUM1 PUF domain R3-CRA = PUM1 PUF domain R3-CRA (Homo sapiens, UniProt Q14671 828-1176, Q939A)
# Summary of the method: as §1
# PUM1 PUF domain R8-IRR = PUM1 PUF domain R8-IRR (Homo sapiens, UniProt Q14671 828-1176, N1122I;Y1123R;Q1126R)
# Summary of the method: as §1
# PUM1 PUF domain R4-PHT = PUM1 PUF domain R4-PHT (Homo sapiens, UniProt Q14671 828-1176, N971P;Q975T)
# Summary of the method: as §1
# PUM1 PUF domain R6-CFM = molecular target: T2, PUM1 PUF domain R6-CFM (Homo sapiens, UniProt Q14671 828-1176, N1043C;Y1044F;Q1047M)
# T2 sequence: T1 sequence with W217F, I220M
# Summary of the method: as §1
# PUM1 PUF domain R3-LYM = PUM1 PUF domain R3-LYM (Homo sapiens, UniProt Q14671 828-1176, C935L;R936Y;Q939M)
# Summary of the method: as §1
# PUM1 PUF domain R8-RHK = PUM1 PUF domain R8-RHK (Homo sapiens, UniProt Q14671 828-1176, N1122R;Y1123H;Q1126K)
# Summary of the method: as §1
# PUM1 PUF domain R3-VFW = PUM1 PUF domain R3-VFW (Homo sapiens, UniProt Q14671 828-1176, C935V;R936F;Q939W)
# Summary of the method: as §1
# PUM1 PUF domain R1-YFR = PUM1 PUF domain R1-YFR (Homo sapiens, UniProt Q14671 828-1176, S863Y;R864F;Q867R)
# Summary of the method: as §1
# PUM1 PUF domain R1-CCK = PUM1 PUF domain R1-CCK (Homo sapiens, UniProt Q14671 828-1176, S863C;R864C;Q867K)
# Summary of the method: as §1
# PUM1 PUF domain R3-SIR = PUM1 PUF domain R3-SIR (Homo sapiens, UniProt Q14671 828-1176, C935S;R936I;Q939R)
# Summary of the method: as §1
# PUM1 PUF domain R3-RTK = PUM1 PUF domain R3-RTK (Homo sapiens, UniProt Q14671 828-1176, C935R;R936T;Q939K)
# Summary of the method: as §1
# PUM1 PUF domain R7-RYP = PUM1 PUF domain R7-RYP (Homo sapiens, UniProt Q14671 828-1176, S1079R;N1080Y;E1083P)
# Summary of the method: as §1
# PUM1 PUF domain R8-KFS = PUM1 PUF domain R8-KFS (Homo sapiens, UniProt Q14671 828-1176, N1122K;Y1123F;Q1126S)
# Summary of the method: as §1
sequence,measurement,setting,value
GGCUAGAACUAGUGGAUCCCCCGGCGCCCGGCGGCUCGAGCCCGGGUAAGUGUUAAUAGUCUGCAUGCCGCCGGGCGCCAUGCCUGCAGGUCGACUCUAGAAAACAUG,binding signal,PUM1 PUF domain R5-TYF,1.26 log2 enrichment (interaction score)
same,binding signal,PUM1 PUF domain R5-PLK,2.84 log2 enrichment (interaction score)
same,binding signal,PUM1 PUF domain R5-TRS,3.03 log2 enrichment (interaction score)
GGCUAGAACUAGUGGAUCCCCCGGCGCCCGGCGGCUCGAGCCCGGGUAAGUGUCAAUAGUCUGCAUGCCGCCGGGCGCCAUGCCUGCAGGUCGACUCUAGAAAACAUG,binding signal,PUM1 PUF domain R5-RKD,4.06 log2 enrichment (interaction score)
GGCUAGAACUAGUGGAUCCCCCGGCGCCCGGCGGCUCGAGCCCGGGUAAGUGUGAAUAGUCUGCAUGCCGCCGGGCGCCAUGCCUGCAGGUCGACUCUAGAAAACAUG,binding signal,PUM1 PUF domain R5-TRS,2.97 log2 enrichment (interaction score)
GGCUAGAACUAGUGGAUCCCCCGGCGCCCGGCGGCUCGAGCCCGGGUAAGUGUAAAUAGUCUGCAUGCCGCCGGGCGCCAUGCCUGCAGGUCGACUCUAGAAAACAUG,binding signal,PUM1 PUF domain R1-NYS,2.51 log2 enrichment (interaction score)
same,binding signal,PUM1 PUF domain R6-CWI,4.75 log2 enrichment (interaction score)
same,binding signal,PUM1 PUF domain R5-YNG,2.79 log2 enrichment (interaction score)
same,binding signal,PUM1 PUF domain R5-TYF,2.88 log2 enrichment (interaction score)
same,binding signal,PUM1 PUF domain R3-CRA,2.9 log2 enrichment (interaction score)
same,binding signal,PUM1 PUF domain R8-IRR,1.39 log2 enrichment (interaction score)
same,binding signal,PUM1 PUF domain R4-PHT,6.07 log2 enrichment (interaction score)
same,binding signal,PUM1 PUF domain R6-CFM,3.02 log2 enrichment (interaction score)
same,binding signal,PUM1 PUF domain R3-LYM,4.11 log2 enrichment (interaction score)
same,binding signal,PUM1 PUF domain R8-RHK,2.95 log2 enrichment (interaction score)
same,binding signal,PUM1 PUF domain R5-TRS,2.85 log2 enrichment (interaction score)
same,binding signal,PUM1 PUF domain R3-VFW,4.87 log2 enrichment (interaction score)
GGCUAGAACUAGUGGAUCCCCCGGCGCCCGGCGGCUCGAGCCCGGGUAAGUGUAAAUUGUCUGCAUGCCGCCGGGCGCCAUGCCUGCAGGUCGACUCUAGAAAACAUG,binding signal,PUM1 PUF domain R1-NYS,3.41 log2 enrichment (interaction score)
same,binding signal,PUM1 PUF domain R1-YFR,6.74 log2 enrichment (interaction score)
same,binding signal,PUM1 PUF domain R1-CCK,2.6 log2 enrichment (interaction score)
GGCUAGAACUAGUGGAUCCCCCGGCGCCCGGCGGCUCGAGCCCGGGUAAGUGUAAUUAGUCUGCAUGCCGCCGGGCGCCAUGCCUGCAGGUCGACUCUAGAAAACAUG,binding signal,PUM1 PUF domain R3-SIR,1.21 log2 enrichment (interaction score)
same,binding signal,PUM1 PUF domain R3-VFW,5.01 log2 enrichment (interaction score)
same,binding signal,PUM1 PUF domain R3-RTK,4.87 log2 enrichment (interaction score)
GGCUAGAACUAGUGGAUCCCCCGGCGCCCGGCGGCUCGAGCCCGGGUAAGUCUAAAUAGUCUGCAUGCCGCCGGGCGCCAUGCCUGCAGGUCGACUCUAGAAAACAUG,binding signal,PUM1 PUF domain R7-RYP,5.27 log2 enrichment (interaction score)
GGCUAGAACUAGUGGAUCCCCCGGCGCCCGGCGGCUCGAGCCCGGGUAAGUGUAAGUAGUCUGCAUGCCGCCGGGCGCCAUGCCUGCAGGUCGACUCUAGAAAACAUG,binding signal,PUM1 PUF domain R3-CRA,1.42 log2 enrichment (interaction score)
same,binding signal,PUM1 PUF domain R3-SIR,2.77 log2 enrichment (interaction score)
GGCUAGAACUAGUGGAUCCCCCGGCGCCCGGCGGCUCGAGCCCGGGUAAGUGUAAAUGGUCUGCAUGCCGCCGGGCGCCAUGCCUGCAGGUCGACUCUAGAAAACAUG,binding signal,PUM1 PUF domain R1-YFR,2.6 log2 enrichment (interaction score)
GGCUAGAACUAGUGGAUCCCCCGGCGCCCGGCGGCUCGAGCCCGGGUAAGGGUAAAUAGUCUGCAUGCCGCCGGGCGCCAUGCCUGCAGGUCGACUCUAGAAAACAUG,binding signal,PUM1 PUF domain R8-RHK,3.54 log2 enrichment (interaction score)
GGCUAGAACUAGUGGAUCCCCCGGCGCCCGGCGGCUCGAGCCCGGGUAAGUGUACAUAGUCUGCAUGCCGCCGGGCGCCAUGCCUGCAGGUCGACUCUAGAAAACAUG,binding signal,PUM1 PUF domain R4-PHT,2.45 log2 enrichment (interaction score)
GGCUAGAACUAGUGGAUCCCCCGGCGCCCGGCGGCUCGAGCCCGGGUAAGCGUAAAUAGUCUGCAUGCCGCCGGGCGCCAUGCCUGCAGGUCGACUCUAGAAAACAUG,binding signal,PUM1 PUF domain R8-IRR,2.44 log2 enrichment (interaction score)
same,binding signal,PUM1 PUF domain R8-KFS,3.24 log2 enrichment (interaction score)
same,binding signal,PUM1 PUF domain R8-RHK,3.29 log2 enrichment (interaction score)
